Results taken from PubChem BioAssay (NCATS).
“And” between values parts separate entries of the source, which are not always exact repeats. Equal values may be shown once. Records with an inconclusive call do not appear. The source made the active and inactive calls. Unless noted, the call rests on the fitted dose curve; in most records, active means well fitted curve in either direction with a large enough effect (not every such curve was filed as active); inconclusive means small, poorly fitted or top-dose-only effect, or another doubt; inactive means flat fitted curve, though single readings scatter.

How the values were obtained:
[1] = target: Cytochrome P450 1A2 (Homo sapiens) (UniProt P05177); assay: p450-cyp1a2 (AID 410; calls by dose curve; further: potency means the concentration at half of the fitted maximal effect;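 on activity change, negative = inhibition: -100% = full effect of reference inhibitor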)
Summary of the method: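 Luminescent readout of luciferin formed from Luciferin-ME by human CYP1A2; data normalized against complete inhibition by 57 uM furafylline. Enzyme 20nM, substrate 100uM at Km, 100mM KPO4 buffer, 60 min reaction at room temperature.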

[2] = NFAT Signaling Pathway (AID 444); settings: Jurkat NFAT-bla M1, carbachol, beta-lactamase ratio, 5 h;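 further: carbachol stimulus at about its EC50 of 1 µM final; on the % scale 0 is the no-effect control and ±100 the full control effect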
Summary of the method: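 Jurkat cells carrying an NFAT-driven β-lactamase reporter and co-transfected muscarinic M1 receptor were treated with compound plus carbachol (1 uM final, an EC50 level) for 5 h at 37 °C. CCF4 loading followed for 1 h at RT; 460/530 nm ratio gave %activity.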

[3] = Stat Signaling Pathway (AID 446);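 further: ME-180 cervical cancer cells given 40 pM IL-6 alongside compound; SIE-controlled beta-lactamase reporter measured as 460/530 nm FRET emission ratio; on the % scale 0 is the no-effect control and ±100 the full control effect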
Summary of the method: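 Screening format detects activators and inhibitors alike: ME-180 SIE-bla cells stimulated at 40 pM IL-6 for 5 hrs with compound, then dual-emission beta-lactamase read at 405 nm excitation.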

[4] = target: Glucocorticoid receptor (Homo sapiens) (UniProt P04150); assay: GR-GFP Redistribution (AID 450;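 active means compounds whose dose series gives a full or clear partial fitted curve of increased nuclear translocation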; further: potency means the concentration at half of the fitted maximal effect); settings: U2OS GR-GFP nuclear translocation, laser cytometry, 2 h
[5] = AP1 Signaling Pathway (AID 357);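 further: ME-180 reporter cells stimulated with EGF at its EC50 level; on the % scale 0 is the no-effect control and ±100 the full control effect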
Summary of the method: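 Titration-series screen for positive or negative modulators of EC50 EGF-induced signaling in ME-180 cells carrying an AP-1-driven beta-lactamase reporter. After 5 hours at 37 degrees Celsius, CCF4 460nm/530nm emission ratio gave %Activity; AC50 values derived.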

[6] = Cell Viability - BJ (AID 421; calls by dose curve;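 further: potency means the concentration at half of the fitted maximal effect; cells exposed to compound for 40 hours at 37 °C before readout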); settings: BJ fibroblast viability, qHTS
Summary of the method: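 Cytotoxicity in human BJ foreskin fibroblasts is scored as loss of cellular ATP after a 40-hour exposure, measured by luciferase luminescence. Controls are DMSO and 100 uM tamoxifen.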

[7] = Cell Viability - Jurkat (AID 426;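 active means dose-dependent loss of cell ATP signal giving a full or clear fitted curve, ranked by lower potency value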;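 further: potency means the concentration at half of the fitted maximal effect; cells exposed to compound for 40 hours at 37 °C before ATP read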); settings: qHTS
Summary of the method: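 qHTS, 1536-well; Jurkat E6-1, 5000 cells/well, complete medium; cpd 40 hr, 37 °C; CellTiter-Glo 20 min RT; luminescence. AC50 by Hill fit.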

[8] = Cell Viability - Hek293 (AID 427;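 active means compounds whose dose-response curve shows a full or clear partial loss of cell viability, called from curve shape rather than a numeric limit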;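 further: potency means the concentration at half of the fitted maximal effect; cells exposed to compound for 40 hours at 37 °C before reading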); settings: qHTS
Summary of the method: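 qHTS, human embryonic kidney (adenovirus-transformed) cells; 40 hr cpd, 37 °C; CellTiter-Glo ATP luminescence. Norm: DMSO = 0, 100 uM tamoxifen = 100% inhibition. Hill-fit AC50.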

[9] = Cell Viability - HepG2 (AID 433; calls by dose curve;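 further: potency means the concentration at half of the fitted maximal effect; cells exposed to compound for 40 hours; potency for ATP loss meaning cytotoxicity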); settings: qHTS
Summary of the method: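 HepG2 hepatocellular carcinoma cells (1500/well) were treated with compounds for 40 h at 37 °C in complete medium; intracellular ATP was read by CellTiter-Glo luminescence. Data were normalized to DMSO and 100 uM tamoxifen, and AC50 came from Hill fits.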

[10] = Cell Viability - MRC5 (AID 434; calls by dose curve;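 further: potency means the concentration at half of the fitted maximal effect; cells exposed to compound for 40 hours at 37 °C; potency reflects cytotoxicity seen as loss of intracellular ATP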); settings: MRC5 lung fibroblast viability, qHTS
Summary of the method: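 MRC5 normal human lung fibroblasts (1500/well) were treated with compounds for 40 hr at 37 °C in complete medium, and viable cells were measured as intracellular ATP by CellTiter-Glo luminescence. AC50 came from Hill fits, normalized to DMSO and 100 uM tamoxifen.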

Chain of Glucocorticoid receptor (Homo sapiens) (P04150 whole entry, looked up): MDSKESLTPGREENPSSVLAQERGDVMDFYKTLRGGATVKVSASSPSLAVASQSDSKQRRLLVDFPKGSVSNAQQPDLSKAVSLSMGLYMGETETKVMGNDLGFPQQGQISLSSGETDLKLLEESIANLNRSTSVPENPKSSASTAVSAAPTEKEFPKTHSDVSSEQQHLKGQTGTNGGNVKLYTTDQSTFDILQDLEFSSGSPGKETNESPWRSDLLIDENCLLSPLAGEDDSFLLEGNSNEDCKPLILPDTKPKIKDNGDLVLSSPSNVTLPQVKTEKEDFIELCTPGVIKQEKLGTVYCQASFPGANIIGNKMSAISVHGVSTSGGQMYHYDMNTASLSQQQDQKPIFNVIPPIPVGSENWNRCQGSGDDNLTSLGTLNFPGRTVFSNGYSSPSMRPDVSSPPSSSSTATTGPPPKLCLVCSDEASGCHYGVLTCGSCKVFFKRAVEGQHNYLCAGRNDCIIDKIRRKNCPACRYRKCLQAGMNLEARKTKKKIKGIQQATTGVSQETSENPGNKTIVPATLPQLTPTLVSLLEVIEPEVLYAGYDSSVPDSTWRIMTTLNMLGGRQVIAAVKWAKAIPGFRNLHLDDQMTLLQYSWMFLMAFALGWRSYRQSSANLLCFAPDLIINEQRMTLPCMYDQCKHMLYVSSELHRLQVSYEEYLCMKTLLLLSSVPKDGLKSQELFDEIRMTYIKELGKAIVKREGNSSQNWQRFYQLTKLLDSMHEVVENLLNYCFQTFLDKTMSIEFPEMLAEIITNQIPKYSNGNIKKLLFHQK
Chain of Cytochrome P450 1A2 (Homo sapiens) (P05177 whole entry, looked up): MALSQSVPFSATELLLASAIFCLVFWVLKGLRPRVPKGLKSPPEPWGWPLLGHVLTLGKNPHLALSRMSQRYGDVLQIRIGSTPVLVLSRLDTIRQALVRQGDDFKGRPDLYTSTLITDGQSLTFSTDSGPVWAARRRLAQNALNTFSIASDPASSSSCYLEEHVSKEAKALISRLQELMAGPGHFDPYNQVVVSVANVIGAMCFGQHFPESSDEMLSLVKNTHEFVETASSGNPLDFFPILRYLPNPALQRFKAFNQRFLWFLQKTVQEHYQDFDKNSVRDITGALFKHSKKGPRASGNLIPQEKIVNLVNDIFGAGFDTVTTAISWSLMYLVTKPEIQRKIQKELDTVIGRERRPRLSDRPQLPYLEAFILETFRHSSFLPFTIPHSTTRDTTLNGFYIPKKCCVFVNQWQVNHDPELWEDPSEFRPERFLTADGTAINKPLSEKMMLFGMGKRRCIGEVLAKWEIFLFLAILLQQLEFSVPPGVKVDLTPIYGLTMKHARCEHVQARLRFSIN

CCC1=C(C)CN(C(=O)NCCc2ccc(S(=O)(=O)NC(=O)NC3CCC(C)CC3)cc2)C1=O (stereo unspecified)
inactive: Potency [1] | activity change, negative = inhibition ([2]; at 17.2 µM (top of the series)) 4.19% | outcome [3] | Potency [4] > 20.6 µM

O=c1c(O)c(-c2ccc(O)cc2O)oc2cc(O)cc(O)c12
inactive: activity change, negative = inhibition ([2]; at 17.2 µM (top of the series)) 10% | activity change, negative = inhibition ([2]; at 38 µM (top of the series)) 2.93% | Potency [4] > 46 µM and > 20.6 µM
active: Potency [1] 12.6 µM

Cc1cccc(C#Cc2ccccc2)n1
active: Potency [1] 631 nM and 158 nM
inactive: activity change, negative = inhibition ([2]; at 38 µM (top of the series)) -6.27% | outcome [3] | Potency [4] > 46 µM

Oc1ccc(OCc2ccccc2)cc1
inactive: activity change, negative = inhibition ([2]; at 17.2 µM (top of the series)) -7.24% | outcome [3] | Potency [4] > 20.6 µM
active: Potency [1] 1.58 µM

Nc1ccc(S(N)(=O)=O)cc1
inactive: outcome [5] | Potency [6] > 92 µM | Potency [7] > 92 µM | Potency [8] > 92 µM | Potency [9] > 92 µM | Potency [10] > 92 µM | activity change, negative = inhibition ([2]; at 17.2 µM (top of the series)) -0.0158% | outcome [3] | Potency [4] > 20.6 µM

CCCOc1ccc2nc(NC(=O)OC)[nH]c2c1
inactive: outcome [5] | outcome [3] | Potency [4] > 20.6 µM

Oc1ccc(-c2nc(-c3ccc(F)cc3)c(-c3ccncc3)[nH]2)cc1
active: Potency [1] 15.8 µM
inactive: outcome [5] | outcome [3] | Potency [4] > 46 µM

Cc1c(OCC(F)(F)F)ccnc1CS(=O)c1nc2ccccc2[nH]1 (stereo unspecified)
inactive: activity change, negative = inhibition ([2]; at 17.2 µM (top of the series)) -20.4% and -11.1% | activity change, negative = inhibition ([2]; at 38 µM (top of the series)) 0.241% | outcome [3] | Potency [4] > 46 µM and > 20.6 µM
active: Potency [1] 31.6 µM and 15.8 µM

O=c1c(O)c(-c2cc(O)c(O)c(O)c2)oc2cc(O)cc(O)c12
active: Potency [1] 5.01 µM and 2 µM and 7.94 µM
inactive: activity change, negative = inhibition ([2]; at 17.2 µM (top of the series)) -3.39% | activity change, negative = inhibition ([2]; at 38 µM (top of the series)) 11.8% | outcome [3] | Potency [4] > 46 µM and > 20.6 µM

CCc1nc(N)nc(N)c1-c1ccc(Cl)cc1
active: Potency [1] 10 µM | Potency [7] 3.02 µM | Potency [8] 1.64 µM | Potency [9] 1.05 µM
inactive: Potency [6] > 92 µM | Potency [10] > 92 µM | activity change, negative = inhibition ([2]; at 17.2 µM (top of the series)) -6.33% and 6.33% | outcome [3] | Potency [4] > 20.6 µM

Cc1cc2cc3c(C)cc(=O)oc3c(C)c2o1
inactive: outcome [5]
active: Potency [1] 1 µM

Cc1ccc(C)c(OCCCC(C)(C)C(=O)O)c1
inactive: Potency [6] > 92 µM | Potency [7] > 92 µM | Potency [8] > 92 µM | Potency [9] > 92 µM | Potency [10] > 92 µM | activity change, negative = inhibition ([2]; at 17.2 µM (top of the series)) 0.602% and 17.8% | outcome [3]
active: Potency [1] 12.6 µM

CC(=O)Nc1ccc(O)cc1
inactive: Potency [1] | Potency [6] > 92 µM | Potency [7] > 92 µM | Potency [8] > 92 µM | Potency [9] > 92 µM | Potency [10] > 92 µM | outcome [3]

O=C(CCc1ccc(O)cc1)c1c(O)cc(O)cc1O
active: Potency [1] 6.31 µM and 2 µM
inactive: outcome [5] | activity change, negative = inhibition ([2]; at 38 µM (top of the series)) 9.49% | Potency [4] > 46 µM

COc1c2occc2cc2ccc(=O)oc12
inactive: outcome [5] | Potency [6] > 92 µM | Potency [7] > 92 µM | Potency [8] > 92 µM | Potency [9] > 92 µM | Potency [10] > 92 µM | activity change, negative = inhibition ([2]; at 17.2 µM (top of the series)) 0.388% | outcome [3] | Potency [4] > 20.6 µM

O=C1NC(=O)C(c2ccccc2[N+](=O)[O-])=C1Nc1ccc(O)c(Cl)c1
active: Potency [1] 7.94 µM
inactive: activity change, negative = inhibition ([2]; at 38 µM (top of the series)) -15.2% | outcome [3] | Potency [4] > 46 µM

O=c1cc(N2CCOCC2)oc2c(-c3ccccc3)cccc12
active: Potency [1] 1.58 µM and 200 nM
inactive: activity change, negative = inhibition ([2]; at 38 µM (top of the series)) -14.3% | outcome [3] | Potency [4] > 46 µM

CC1(C)C(=O)N(CCN2CCC(C(=O)c3ccc(F)cc3)CC2)c2ccccc21
inactive: outcome [5] | Potency [1] | activity change, negative = inhibition ([2]; at 38 µM (top of the series)) -22.8% | outcome [3] | Potency [4] > 46 µM

COc1ccccc1N1CCN(CCN(C(=O)C2CCCCC2)c2ccccn2)CC1
inactive: Potency [1] | activity change, negative = inhibition ([2]; at 38 µM (top of the series)) 3.68% | outcome [3] | Potency [4] > 46 µM

O=C1c2ccccc2-c2n[nH]c3cccc1c23
inactive: outcome [5] | activity change, negative = inhibition ([2]; at 38 µM (top of the series)) 6.14%
active: Potency [1] 126 nM and 15.8 nM
